Assay outcomes deposited in PubChem by National Center for Advancing Translational Sciences (NCATS).
KB-3-1 tox: qHTS assay for MDR1-selective chemotherapeutics: Primary screen using the parental adenocarcinoma cell KB-3-1; KB-3-1 viability, CellTiter-Glo ATP luminescence, 72 h; 400,000 compounds, 1.4% hits; Potency, µM (top dose mostly 46.1 µM), actives largely listed as cytotoxic; AID 1347075, 2019; further: nearly all actives have a fitted effect of over 60% in size
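72 h, 37 °C compound treatment of KB-3-1 parental cells; CellTiter-Glo added, 10 min, luminescence read. Data corrected against DMSO-only plates and normalized before curve fitting.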
KB-V1 cytotox: qHTS assay for MDR1-selective chemotherapeutics: Primary screen using the drug-selected MDR subline cells KB-V1; KB-V1 MDR cells viability, CellTiter-Glo, 72 h; Potency, µM (series often up to 46.1 µM), actives largely listed as cytotoxic; 400,000 compounds, 3.4% hits; AID 1347076, 2019; further: nearly all actives have a fitted effect of over 60% in size
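qHTS viability screen in drug-selected KB-V1 MDR cells: 72 h compound treatment at 37 degrees C, ATP luminescence end point.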
HT1080 IDH1KD tx: qHTS for induction of synthetic lethality in tumor cells producing 2HG: qHTS for the HT-1080-IDH1KD cell line; HT-1080 IDH1 knockdown viability, ATP luminescence, 48 h; Potency, µM (titrated, usually from 46.1 µM), inactives show top-dose activity, negative = toxicity, most hits filed as cytotoxic; 360,000 compounds, 2% hits;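 further: 0% = DMSO wells and -100% = cell-free medium wells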
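Viability of IDH1-knockdown HT-1080 fibrosarcoma cells was assessed by CellTiter-Glo after 48 h at 37 °C with titrated compound; concentration-effect curves were classified by fit quality and response size.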
HT1080NT lethal: qHTS for induction of synthetic lethality in tumor cells producing 2HG: qHTS for the HT-1080-NT fibrosarcoma cell line. HT-1080-NT fibrosarcoma viability, CellTiter-Glo ATP luminescence, 48 h. Potency, µM (doses to about 46.1 µM), inactives show top-dose activity, negative = less viability, hits mostly cytotoxic. 360,000 compounds, 1.6% hits;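 further: NT is the 2HG producing partner of a matched IDH1 knockdown line; 0% = DMSO-treated cells and -100% = media-only wells without cells; nearly all actives have a fitted effect of over 55% in size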
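HT-1080-NT; 750 cells/well; 5% FBS RPMI; 48 h compound, 37 degrees C; CellTiter-Glo luminescence; curve fitting and curve-class assignment.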
DT40 TDP1 CPT: qHTS for Inhibitors of human tyrosyl-DNA phosphodiesterase 1 (TDP1): qHTS in cells in presence of CPT | chicken DT40 Tdp1-/-;hTDP1 cells + 20 nM CPT, ATP luminescence, 48 h | Potency, µM (titrated, usually from 46.2 µM), without a hit: at the highest dose activity change, negative = growth inhibition, most hits filed as inhibitors | 420,000 compounds, 12% hits; further: nearly all actives have a fitted effect of over 55% in size
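Chicken DT40 Tdp1-/- cells stably complemented with human TDP1 were seeded at 400 cells/well in medium containing 20 nM camptothecin, exposed to pin-transferred compounds, and grown at 37 °C for at least 48 hr. Viability was read as ATP luminescence.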
DT40 TDP1 no CPT: qHTS for Inhibitors of human tyrosyl-DNA phosphodiesterase 1 (TDP1): qHTS in cells in absence of CPT. Potency, µM (titrated, usually from 46.2 µM), for inactives: at the highest dose activity change, negative = growth inhibition, actives largely listed as inhibitors. DT40 Tdp1-/- hTDP1 cells, no CPT, ATP luminescence, 48 h. 420,000 compounds, 15% hits; further: nearly all actives have a fitted effect of over 55% in size
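Chicken DT40 Tdp1-/- cells stably complemented with human TDP1 were seeded at 400 cells/well with DMSO in place of 20 nM camptothecin. After compound pinning, cells grew at least 48 hr at 37 °C; viability read by CellTiter-Glo luminescence.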
The depositor's hits bear a star; i = inactive; ? = inconclusive; nt = not tested or not shown; [ ] = another dose, or the depositor's remark. Compounds with a hit are over-represented: about 19% of the library has one in this group of screens. The call rests on the fitted dose curve; in most records, active means well fitted curve in the direction sought with a large enough effect; inconclusive means small, poorly fitted or top-dose-only effect, or another doubt; inactive means no such curve, though single readings can be large; an effect the other way counts as inactive or inconclusive. Unless noted, on the % scale 0 is the no-effect control and ±100 the full control effect; potency means the concentration at half of the fitted maximal effect.

SMILES	KB-3-1 tox	KB-V1 cytotox	HT1080 IDH1KD tx	HT1080NT lethal	DT40 TDP1 CPT	DT40 TDP1 no CPT
O=c1cnn(-c2ccc(Cl)cc2Cl)c(-c2ccccc2)c1	i	i	-20.9%	-12.2%	?	23.1µM*
CCOc1ccc(NC(=O)c2ccc3c(SCC(=O)O)c4c(nc3c2)CCC4)cc1	i	i	nt	nt	15.1%	11.3%
Cn1c(=O)c(C(=O)CN2CCc3ccccc32)c(N)n(Cc2ccccc2)c1=O	i	i	-16.5%	-1.7%	13µM*	18.4µM*
Cc1ccccc1NS(=O)(=O)c1nnc(NC(=O)C(C)C)s1	i	i	16.2%	11.8%	-2.7%	9.9%
CC1C(=O)N2CCCc3cc(NC(=O)COc4ccccc4)cc1c32 (stereo not given)	i	i	-8.4%	-5.1%	-24.7%	?
COc1ccc(C2=NN(CN3C(=O)C(=O)c4ccccc43)C(c3cccc([N+](=O)[O-])c3)C2)cc1 (stereo not given)	?	i	-26.2%	-20.9%	?	?
COc1cc(NC(=O)CCc2c(C)nn(-c3ccc(N4CCCCC4)nn3)c2C)cc(OC)c1OC	nt	nt	nt	nt	20.6µM*	?
NNC(=O)c1n[nH]c2c1CC(C1CCCCC1)CC2 (stereo not given)	i	i	0.6%	-1.8%	5.17µM*	5.8µM*
Fc1cccc(-c2cc3nc(-c4ccccc4)cc(N4CCC5(CC4)OCCO5)n3n2)c1	i	i	-15.0%	-10.7%	?	23.1µM*
CCOc1ccc(CN(C)C(=O)c2cccc(S(=O)(=O)Nc3ccccc3OC)c2)cc1OC	i	i	-2.0%	-1.0%	?	14.6µM*
Cc1[nH]n(-c2ccccc2)c(=O)c1C(C[N+](=O)[O-])c1ccc(Br)cc1 (stereo not given)	i	i	-17.5%	-25.9%	11.6µM*	9.2µM*
Clc1cccc(-c2sc(Nc3ccccc3)n[n+]2-c2ccccc2)c1Cl	i	i	3.3%	1.9%	?	18.4µM*
CCCCCCS(=O)[C@H]1CS(=O)(=O)C[C@@H]1S(=O)CCCCCC (stereo not given in full)	i	i	0.2%	-4.2%	23.1µM*	?
Nc1cccc(-c2c[nH]c3ncc(-c4cccnc4)cc23)c1	i	i	-0.5%	5.4%	8.2µM*	20.6µM*
CCn1c(=N)n(CC(=O)c2ccco2)c2ccccc21	?	?	-2.3%	-1.9%	13µM*	?
Cc1ccc2[nH]c(=O)c(CN(Cc3ccco3)Cc3nnnn3Cc3ccco3)cc2c1	i	i	nt	nt	?	?
CCCn1c(-c2cccc(Br)c2)nc2ccccc21	i	i	nt	nt	-18.4%	-25.8%
CC(C)(C)OC(=O)N1CCN(c2ccc(NC(=O)c3ccco3)cc2)CC1	i	?	10.4%	5.6%	18.4µM*	16.4µM*
COc1ccc(-c2nc3cnc(N(C)C)nc3n(C)c2=O)cc1	nt	nt	nt	nt	-0.8%	10.2%
Cc1ccccc1C1c2[nH]c3ccccc3c2C[C@H]2C(=O)N(c3ccccc3C(=O)NCCN3CCOCC3)C(=O)N12 (stereo not given in full)	i	i	-2.0%	-2.9%	?	?
Cc1c(Cl)cccc1NC(=O)CCS(=O)(=O)c1ccc2c(c1)CC(C)N2C(=O)C1CC1 (stereo not given)	nt	nt	nt	nt	5.17µM*	4.11µM*
O=[N+]([O-])c1cccc(-c2cc3ccccc3[nH]2)c1	i	i	4.7%	-0.1%	-18.8%	-7.1%
CC(C)CC(=O)Nc1ccc(C(=O)COc2ccc(-c3nnco3)cc2)cc1	i	i	-0.4%	-7.3%	?	23.1µM*
CCn1c(=N)n(CC(=O)c2ccc(OC)cc2)c2ccccc21	i	i	-13.6%	-6.8%	?	?
COc1cc(CNc2ncc(-c3ccc(Br)cc3)n2C)cc(OC)c1OC	i	i	-16.6%	-1.2%	10.3µM*	?
SMILES	KB-3-1 tox	KB-V1 cytotox	HT1080 IDH1KD tx	HT1080NT lethal	DT40 TDP1 CPT	DT40 TDP1 no CPT
C(=N\Nc1ccc2ccccc2n1)/c1ccc2c(c1)OCCO2	i	18.4µM*	-8.1%	-8.2%	?	?
Cc1ccc(C(C)C)c(OCc2ccc(C(=O)Nc3ccc(S(N)(=O)=O)cc3C)o2)c1	i	i	nt	nt	?	?
O=[N+]([O-])c1ccc2nc(NCCCO)nc(-c3ccccc3)c2c1	i	?	-17.2%	-21.2%	9.2µM*	23.1µM*
CCOc1ccccc1N1CCN(C(=O)c2cc(-c3cc(OC)ccc3OC)nc3ccccc23)CC1	?	?	?	-18.8%	23.1µM*	13µM*
O=C(Oc1ccc(C(=S)N2CCOCC2)cc1Cl)c1ccccc1F	i	i	0.3%	-0.7%	-10.1%	-23.1%
CCn1c(O)c(N=NC(=O)C(O)c2ccccc2)c2ccccc21 (stereo not given)	i	i	-6.6%	-3.3%	23.1µM*	20.6µM*
C[C@@]12C(=O)N(Cc3ccccc3)CC(=O)N1[C@H]1c3cc(Cl)ccc3OC[C@@H]1[C@@H]2c1ccccc1	i	i	-4.9%	-6.9%	?	18.4µM*
CCc1ccc(N(CC(=O)N2CCOCC2)S(C)(=O)=O)cc1	i	i	6.8%	5.2%	19.7%	-2.2%
CCOC(=O)c1c(C)c(-c2ccccc2)n(CC(=O)NC(CC)Cc2ccccc2)c1C (stereo not given)	i	i	nt	nt	?	?
COc1ccc(C2CC(C(F)(F)F)n3nc(C(=O)Nc4ccc5c(c4)OCO5)cc3N2)cc1 (stereo not given)	i	i	-18.2%	-13.4%	?	?
CC(C)(C)SCCNC(=O)CN(c1ccccc1)S(=O)(=O)c1ccc(F)cc1	i	i	17.6%	-3.4%	0.6%	-17.3%
CCc1ccc2[nH]c(=O)c(CN(Cc3ccco3)Cc3nnnn3Cc3ccco3)cc2c1	?	i	nt	nt	?	12.6µM*
CCCCCCN1C2=NCCN2c2ccccc21	i	?	-7.5%	-8.4%	?	?
Cc1cccc(OCC(=O)NC(=S)NNC(=O)c2ccncc2)c1	i	i	2.7%	6.2%	?	?
Cn1c2ccccc2c(=O)c2c(=O)n(-c3ccccc3)c(C3CCCCC3)nc21	i	?	13.6%	8.6%	?	?
